Results on 94 molecules are retold here after PubChem BioAssay AID463173 (ICCB-Longwood Screening Facility, Harvard Medical School, 2010).

The whole screen tested about 52,000 compounds, of which about 4,300 (8.3%) were called active. The entries come from a sample that favours actives as a whole. Unmarked numbers belong to inactive results. Cut-off read from the data, not from the text of the source: active = survival mostly below about 52% (no sharp cut-off); inactive = mostly above about 56%.

The experiment deals with DeltatarO mutant. Description: growth inhibition of S. aureus wild type versus tarO mutant, primary screen, teichoic acid synthesis inhibitors, RN4220, OD600 (AID 463173). The settings on record: OD600, 18 h, hits give low values, screened at 18.75 µg/mL (by protocol).
For `COC(=O)c1cn(C(C)C(=O)NCc2ccco2)c2ccccc12` (centres undefined), the survival is 91%. In the case of `CN(C)c1ccc(CNC(=O)c2ccc(Cn3c(=O)c4cccn4c4cccnc43)cc2)cc1` it was 60%; in that of `COc1ccc(C(=O)n2nc(-c3ccc(Cl)cc3)nc2NCc2ccco2)cc1`, 115%; in that of `CCOC(=O)c1sc(N/C=C(\C#N)c2nc3cc(Cl)ccc3o2)c(C#N)c1C`, 81%. In the case of `CC(NC(=O)CSc1n[nH]c(-c2ccccc2Cl)n1)c1nc2ccccc2[nH]1` (centres undefined) it was 72%; in that of `COCCN(CCOC)C(=O)c1cc2c(=O)n3ccccc3nc2n1C`, 51%.

Consider `COc1ccc(OC)c(CCNC(=O)CCCn2c(=O)c3cccn3c3ccc(F)cc32)c1`, for which the survival is 88%. In the case of `CC(=O)Nc1nonc1-c1nnc(SCc2ccc(C)cc2)n1C` it was 48%; in that of `Nc1c(C(=O)Nc2ccccc2Cl)c2ccccn2c1C(=O)c1ccc(Cl)cc1`, 80%. In the case of `Cc1ccc(OCCCC(=O)Nc2sc3c(c2C(N)=O)CCCC3)cc1` it was 53%.

Turning to `COc1ccc(-c2cnnn2-c2ccc(NC(=O)c3ccc(S(=O)(=O)N(C)C)cc3)cc2)cc1`, the survival was 81%. In the case of `CCn1c(SCC(=O)c2ccccc2)nnc1-c1cccc(Cl)c1` it was 39% (active); in that of `OCCNc1nc(-c2cccnc2)nc2ccccc12`, 93%. As for `CCC(CO)NC(=O)C(=O)Nc1c2c(nn1-c1ccc(F)cc1)CSC2` (centres undefined), the survival is 80%.

As for `Cn1nnnc1SCCNCc1ccc(OCc2ccc(Cl)cc2)cc1`, the survival is 68%. The same measure for `Cc1ccc(C)c(N2CCN(C(=O)c3c(C)oc4nc(C)nc(N5CCOCC5)c34)CC2)c1`: 115%.

As to `Cc1cccc(-c2nc3c(cnn3-c3ccccc3)c(=O)n2-c2cccc(Cl)c2)c1`, the survival is 44% (active). In the case of `CC(C)Oc1ccc(CNC(=O)CCCn2c(=O)c3cccn3c3ccccc32)cc1` it was 45% (active); in that of `COc1cc(/C=C/c2nc(C#N)c(NC(C)c3ccccc3)o2)cc(OC)c1OC` (centres undefined), 40% (active); in that of `CSc1ccccc1NC(=O)CSc1ncccn1`, 108%. For the molecule `O=C(O)C1C2C=CC(C2)C1C(=O)NCCO` (centres undefined), the survival is 82%. The same measure for `Cc1ccc2oc(-c3cc(NC(=O)CC(C)C)ccc3Cl)nc2c1`: 87%; for `CCN(CC)c1ccc(NC(=O)CN2CCN(c3ccccc3F)CC2)cc1`: 75%. For `COc1ccc(C2C(C(=O)Nc3ccccc3)=C(C)Nc3nc(SCC(=O)c4ccc(C)cc4)nn32)cc1` (centres undefined), the survival is 71%. As for `CCCCNC(=O)CN1C(=O)COc2ccc(S(=O)(=O)N3CCCCCC3)cc21`, the survival was 80%. The same measure for `Cc1ccc(C)c(NC(=O)/C(C#N)=C/c2ccc(C(C)C)cc2)c1`: 66%. On to `Cc1cc(F)ccc1NC(=O)Cn1cc(S(=O)(=O)NC(C)C)c(S(=O)(=O)NC(C)C)c1`, for which the survival is 90%. For the molecule `COc1ccccc1N1CCN(c2cc(C)nc3c(-c4ccc(Cl)cc4)c(C)nn23)CC1`, the survival was 87%. `O=c1c(S(=O)(=O)c2cccc(Cl)c2)cn(Cc2ccccc2)c2cc(N3CCOCC3)c(F)cc12`: the survival was 83%. The same measure for `CCSc1ncc(Cl)c(C(=O)Nc2ccc(S(=O)(=O)N(C)c3ccccc3)cc2)n1`: 71%; for `CC(=O)c1ccc(NS(=O)(=O)c2cccc(S(=O)(=O)c3ccc(Cl)cc3)c2)cc1`: 124%; for `O=C(Cn1ncc2c([nH]c3ccccc32)c1=O)NCc1cccc(Cl)c1`: 20% (active). In the case of `COc1cc(CN2CCc3nc(Nc4ccc5c(c4)OCCO5)ncc3C2)cc(OC)c1OC` it was 91%; in that of `CCN(CC)c1ccc(C2C(C(=O)Nc3ccccc3C)=C(C)Nc3ncnn32)cc1` (centres undefined), 99%. In the case of `COc1cccc(CNCCSc2nnnn2C)c1OCc1ccccc1` it was 79%; in that of `Cc1cc(C)n2nc(-c3ccc(Cl)cc3)nc2n1`, 76%. With `O=C(Cn1c(=O)c2cccn2c2ccccc21)Nc1cc(F)ccc1F`, the survival was 44%.

With `COc1ccccc1CNC(=O)CCC1N=C2c3ccccc3N=C(SCc3ccc(Cl)cc3)N2C1=O` (centres undefined), the survival is 32% (active).

As to `Cc1ccc(CNc2nc(-c3ccco3)nn2S(C)(=O)=O)cc1`, the survival is 113%. Take `Cc1ccc(CNC(=O)c2nnn(Cc3ccc(F)cc3)c2N)cc1`: the survival was 91%. Turning to `CCc1ccc(NC(=O)CC2C(=O)OCCN2CC)cc1` (centres undefined), the survival was 5% (active).

Consider `CCN1C(=O)C2C(c3ccc(F)cc3)NC(CCSC)(C(=O)OC)C2C1=O` (centres undefined), for which the survival is 54%. In the case of `COc1ccccc1NC(=O)C1=C(C)Nc2nc3ccccc3n2C1c1ccccc1Cl` (centres undefined) it was 62%; in that of `Cc1ccccc1OCC(=O)Nc1ccccc1C(=O)OCc1cc(=O)n2c(C)csc2n1`, 94%; in that of `COc1ccc(CCNC(=O)c2ccc3c(c2)CCN3S(=O)(=O)c2ccccc2)cc1OC`, 88%.

`O=C(CC1C(=O)N(c2ccc(F)cc2)C(=O)N1Cc1ccc2c(c1)OCO2)Nc1ccc(Cl)cc1` (centres undefined): the survival was 43% (active). The same measure for `CCOC(=O)c1ccc(N2C(=O)c3n[nH]c(-c4ccco4)c3C2c2ccc(F)cc2)cc1` (centres undefined): 22% (active). The same measure for `Fc1ccccc1Oc1ncnc2c1oc1ccccc12`: 37% (active); for `O=C(N/N=C/c1ccc(-c2ccc(Cl)c(C(=O)O)c2)o1)c1ccncc1`: 68%; for `CCCNC(=O)CSc1nc(-c2ccccc2)cc(C(F)(F)F)n1`: 77%. In the case of `CSc1nnc(COc2ccc(Br)cc2)n1Cc1ccccc1` it was 97%.

Take `O=c1[nH]c(SCc2ccccc2)nc2c1CCCC2`: the survival was 57%. For `Cc1ccc(-c2nn3c(-c4ccccc4)nnc3c3ccccc23)cc1`, the survival is 86%.

Turning to `COc1ccccc1N1CCN(C(=O)c2cc3c(=O)n(C)c4ccccc4c3s2)CC1`, the survival was 73%. Regarding `COc1ccccc1N1CCN(C(=O)c2ccc3c(c2)CCN3S(=O)(=O)c2ccccc2)CC1`, the survival was 62%. On to `CCC(C)NC(=O)CSc1nc2cc3c(cc2c(=O)n1CCCCCC(=O)NCc1ccc2c(c1)OCO2)OCO3` (centres undefined), for which the survival was 84%. In the case of `Cc1ccc(CNc2ccc(-c3nc(-c4ccco4)no3)cc2[N+](=O)[O-])cc1` it was 53%. The same measure for `CCc1ccc(C2N=C(N)Nc3nc4ccccc4n32)cc1` (centres undefined): 137%; for `COc1ccc(-c2nnc(SCC(=O)NC3CCCC3)nc2-c2ccc(OC)c(OC)c2)cc1OC`: 47% (active). With `CCOC(=O)Nc1ccc2c(c1)OCO2`, the survival was 79%. In the case of `CCOC(=O)c1ccc(NC(=O)C(CC)Sc2nc3ncccc3o2)cc1` (centres undefined), the survival is 81%. In the case of `COc1ccc(CNC(=O)c2cc3c(=O)[nH]c4ccc(C)cc4c3s2)c(OC)c1` it was 44% (active); in that of `CCOc1ccc(CCNC(=O)CCN2N=C(c3ccc(OC)cc3)CCC2=O)cc1OCC`, 81%; in that of `Cc1ccc(-c2nc(S(=O)(=O)c3ccccc3)c(SCC(=O)NC3CCCCC3)o2)cc1`, 43% (active).

For `Cc1ccc(NC(=O)c2sc3ncn(Cc4cccc(F)c4)c(=O)c3c2C)c(Br)c1`, the survival was 87%. In the case of `Cc1nc2nc(NC(=O)C(C)(C)C)[nH]n2c(=O)c1Cc1ccccc1` it was 112%; in that of `COC(=O)c1c(NC(=O)c2c(OC)cccc2OC)sc2c1CCCC2`, 13% (active); in that of `COc1ccc(C)cc1NC(=O)CC(=O)Nc1ccc2nc3n(c(=O)c2c1)CCCCC3`, 89%. The same measure for `Cc1ccc(CNC(=O)c2cc(-c3ccc(C)c(C)c3)nc3ccccc23)cc1`: 74%; for `O=C(CSc1nc2c([nH]c3ccccc32)c(=O)n1-c1ccccc1)N1CCc2ccccc21`: 101%. In the case of `O=C(c1ccc2c(c1)OCO2)c1cn(Cc2ccc(F)cc2)c2ccccc2c1=O` it was 68%; in that of `CCCCNC(=O)c1ccc2c(c1)N(Cc1ccc(F)cc1)C(=O)c1ccccc1S2=O` (centres undefined), 65%.

For `CCOC(=O)c1ccc(NC(=O)c2c(-c3c(F)cccc3Cl)noc2C)cc1`, the survival was 59%.

With `C=CCn1cc(/C=C(/C#N)C(=O)OCC)c2ccccc21`, the survival is 83%. In the case of `COC(=O)c1ccc(CSc2nc3c([nH]c4ccccc43)c(=O)n2-c2cccc(Cl)c2)o1` it was 79%. The same measure for `O=C(c1cnc2c(c1)COc1ccccc1-2)c1ccccc1O`: 3% (active); for `COc1ccc(C2(NC(=O)c3ccc(Cn4cc(Cl)cn4)o3)CCCCC2)cc1`: 102%.

In the case of `CCc1ccc(S(=O)(=O)N2CCN(c3ccc(Cl)c(Cl)c3)CC2)cc1`, the survival was 118%.

On to `COc1cccc(CNC(=O)c2ccc3c(Cl)c4c(nc3c2)CCCC4)c1`, for which the survival is 49% (active). On to `Cc1ccc(-c2nnc(Nc3ccccc3)c3ccccc23)cc1S(=O)(=O)N1CCN(C)CC1`, for which the survival was 86%. In the case of `O=C(CN1C(=O)COc2ccc(S(=O)(=O)N3CCCCC3)cc21)NCc1ccc(Cl)cc1` it was 64%. In the case of `CCc1nnc(NC(=O)c2c(O)c3ccccc3[nH]c2=O)s1` it was 84%. The same measure for `O=C(NC1CCCCC1)c1c[nH]c2ccc(S(=O)(=O)Nc3ccccc3F)cc2c1=O`: 83%. As to `CN(C)CCN(C(=O)c1ccco1)c1nc2c(F)cc(F)cc2s1`, the survival was 72%. In the case of `COc1cccc(C(=O)Nc2ccc(Cl)c(-c3nc4ccccc4[nH]3)c2)c1` it was 68%. As to `CCC12CN3CC(C)(CN(C1)C3c1ccccc1C)C2=O` (centres undefined), the survival is 76%. Consider `CC1(C)C(=O)N(CC(=O)Nc2ccc(Br)cc2F)c2ccccc21`, for which the survival is 89%. Regarding `O=c1n(Cc2cccc(C(F)(F)F)c2)c2ccccc2c2nc(-c3ccccc3)nn12`, the survival was 80%. In the case of `CCC1=Nc2cc(C(=O)NC3CCCC3)ccc2Sc2ccc(Cl)cc21` it was 58%; in that of `CNC(=O)c1c(NC(=O)c2ccc(S(=O)(=O)N3CCCC(C)C3)cc2)sc2c1CCC2` (centres undefined), 92%; in that of `Cc1cccc(OCCSc2nc3ccccc3n2CC(=O)N2CCOCC2)c1`, 44% (active). As to `CCc1ccc(-n2nc(C)c3c(C(=O)N4CCN(c5ccccc5)CC4)cc(C)nc32)cc1`, the survival is 94%. Take `CC1=C(C(=O)Nc2cccc(C(F)(F)F)c2)C(c2ccccc2)n2ncnc2N1` (centres undefined): the survival is 103%. On to `Cc1cccn2cc(-c3cccc(NS(=O)(=O)c4ccc(Cl)c(Cl)c4)c3)nc12`, for which the survival was 101%.
